# Beta cell apopt: beta cell apoptosis inhibition; INS-1E cytokine-induced death, ATP luminescence, 48 h; percent of positive-control rescue, neutral wells zero; protection from apoptosis, % (concentration not given with the values); 0.8% of 300,000 active; AID 435005;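 active means Every replicate reaches about 75%, or at least half do and their mean reaches it too, limit read from the data; inconclusive means At least half of replicates reach the limit but their mean does not; inactive means Under half of replicates reach the limit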;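 further: 0% = cytokine-treated negative control wells and 100% = positive control rescue; higher means more ATP so stronger rescue from cytokine killing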
# Shn3 3UTR inh: reduces Shn3 3'UTR luciferase signal in osteoblasts; Clone20 osteoblast Shn3 3'UTR firefly luciferase, 24 h; inhibition, % at 12.5 µM; 0.52% of 360,000 active;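 active means mean inhibition of at least 75% with every replicate also reaching 75%; inconclusive means mean inhibition at least 75% but some replicate below; inactive means mean inhibition below 75%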;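 further: 0% = median of neutral control wells and 100% = pilot-screen positive control compound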
# Mdm2-MdmX inh: inhibitors of human Mdm2/MdmX interaction | SaOS-2 split-luciferase Mdm2/MdmX complementation, luminescence | inhibition, % at 8 µM | 3% of 330,000 active | AID 485346;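 active means inhibition of at least 50% at 8 µM in the primary screen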
# Target sequence (O15151 whole entry, looked up): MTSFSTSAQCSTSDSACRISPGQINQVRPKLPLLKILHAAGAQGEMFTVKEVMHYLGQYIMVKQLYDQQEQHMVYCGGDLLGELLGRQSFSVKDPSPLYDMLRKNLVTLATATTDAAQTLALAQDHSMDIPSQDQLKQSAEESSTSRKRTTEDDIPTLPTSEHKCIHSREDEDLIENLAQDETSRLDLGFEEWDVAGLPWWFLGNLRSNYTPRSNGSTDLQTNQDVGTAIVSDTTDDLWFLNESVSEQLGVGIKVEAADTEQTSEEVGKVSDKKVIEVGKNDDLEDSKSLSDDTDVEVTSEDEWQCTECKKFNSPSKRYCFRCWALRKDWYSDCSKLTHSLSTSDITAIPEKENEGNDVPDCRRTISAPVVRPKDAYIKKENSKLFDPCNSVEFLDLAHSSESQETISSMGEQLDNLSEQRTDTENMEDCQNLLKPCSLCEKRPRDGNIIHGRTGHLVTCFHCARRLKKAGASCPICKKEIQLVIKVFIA
# Target sequence (Q00987 whole entry, looked up): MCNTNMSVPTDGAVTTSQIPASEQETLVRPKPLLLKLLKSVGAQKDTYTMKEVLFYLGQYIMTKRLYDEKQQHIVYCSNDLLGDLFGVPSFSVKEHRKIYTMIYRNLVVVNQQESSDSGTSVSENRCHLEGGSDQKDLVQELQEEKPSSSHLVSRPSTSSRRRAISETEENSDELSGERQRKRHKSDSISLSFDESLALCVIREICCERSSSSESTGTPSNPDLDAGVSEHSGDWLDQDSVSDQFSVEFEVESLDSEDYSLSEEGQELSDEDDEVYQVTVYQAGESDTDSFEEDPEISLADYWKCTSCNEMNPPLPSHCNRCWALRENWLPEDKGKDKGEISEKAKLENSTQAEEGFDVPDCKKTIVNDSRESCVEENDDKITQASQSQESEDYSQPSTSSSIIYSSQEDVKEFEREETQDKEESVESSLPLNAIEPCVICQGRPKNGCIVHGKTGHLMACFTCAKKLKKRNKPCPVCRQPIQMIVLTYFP
# PAX8 inh HTS: lowers PAX8-driven luciferase in RMG-I cells; AID 652154; RMG-I TPO-luciferase reporter, SteadyGlo, 24 h; inhibition, % at 12.6 µM; 1.2% of 360,000 active;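 active means mean replicate inhibition at least 60% with every replicate also reaching 60%; inconclusive means only one of the two criteria is met; inactive means mean below 60% and not all replicates reaching 60%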;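 further: luciferase light reporting Pax8 driven TPO promoter activity; plate controls were median of neutral control wells for no effect and mitoxantrone controls for full effect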
# CSC inhib: cancer stem cell inhibition. inhibition, % at 7.5 µM. AID 2717. cancer stem cell-like cells viability, luminescence. 1.1% of 300,000 active; in the data active means inhibition above about 75%; inconclusive means no clear call, values can overlap the other calls; tested in HMLE shEcad cells
# Gli-Sufu block: antagonists of Gli-Sufu signaling. 0.74% of 340,000 active. Sufu-KO-LIGHT fibroblasts, Gli luciferase reporter luminescence. inhibition, % at 5 µM. AID 588413;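 active means inhibition above about 55%, limit read from the data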;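 further: 0% = DMSO-treated cells and 100% = wells with medium but no cells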
# Mdm2-MdmX conf: confirmation of human Mdm2/MdmX interaction inhibitors; shares compounds with Mdm2-MdmX inh; Mdm2-MdmX binding, luminescent assay; inhibition, % at 8 µM; 55% of 10,000 active; AID 489028; in the data active means inhibition above about 40%
# FLuc counter: counter-screen for Mdm2/MdmX inhibitors: full-length luciferase | shares compounds with Mdm2-MdmX inh | SaOS-2 full-length luciferase counterscreen, luminescence | inhibition, % at 8 µM | 77% of 6,200 active | AID 504607;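 active means mean inhibition at 8 µM reaching about 37%, which flags the compound as non-specific, limit read from the data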;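 further: p53-null SaOS-2 cells with luciferase driven by a doxycycline-inducible promoter; compound on cells about two nights before reading with doxycycline added after day one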
# * hit, by the source's call; ? = inconclusive; · = not tested or not shown. An excerpt weighted towards active compounds, which were near 4% of everything screened.
SMILES,Beta cell apopt,Shn3 3UTR inh,Mdm2-MdmX inh,PAX8 inh HTS,CSC inhib,Gli-Sufu block,Mdm2-MdmX conf,FLuc counter
Cc1cc(C)n(-c2nc(NCCN(C)C)c3c4c(sc3n2)CCCC4)n1,112*,20,100*,97*,53,9,89*,21
CCOC(=O)c1c(NC(=O)Cc2ccccc2)sc2c1CC(C)(C)NC2(C)C,-11,6,36,-9,11,6,·,·
COc1cccc(-n2c(SCC(=O)N3CCOCC3)nc3c([nH]c4ccccc43)c2=O)c1,-3,47,65*,·,-9,7,13,·
CCS(=O)(=O)Nc1ccc2c(c1)C(=O)N(C)[C@@H]1CC[C@@H](CC(=O)OC)O[C@H]1CO2,·,·,·,-5,·,·,·,·
C=C(NC(=O)C(=C)NC(=O)c1csc(C2=NC3c4csc(n4)C4NC(=O)c5csc(n5)C([C@@](C)(O)C(C)O)NC(=O)C5CSC(=N5)/C(=C\C)NC(=O)C(C(C)O)NC(=O)c5csc(n5)[C@]3(CC2)NC(=O)C(C)NC(=O)C(=C)NC(=O)C(C)NC(=O)C(C(C)CC)NC2C=Cc3c(C(C)O)cc(nc3C2O)C(=O)OC4C)n1)C(N)=O (stereo partly drawn),-9,·,94*,·,80*,·,56*,58*
O=C(Nc1cc(S(=O)(=O)Nc2ccc(Cl)cc2)ccc1N1CCCCC1)c1ccc(F)cc1,112*,30,72*,21,90*,29,35,·
COc1ccc(-c2cc(C(=O)N3CCN(c4ccccc4O)CC3)c3ccccc3n2)cc1OC,1,11,65*,·,15,1,35,·
CCOc1ccc(CNC(=O)c2cc3oc4ccccc4c3n2C)cc1,-2,-17,85*,-2,38,18,88*,26
C=C[C@@H]1c2cc(C)ccc2N(S(=O)(=O)c2ccc(C)cc2)[C@H](c2ccc(OC(C)=O)cc2)C1(C#N)C#N,17,49,72*,17,113*,-10,65*,72*
O=C(O)CCCCCCCCCCP(=O)(c1ccccc1)c1ccccc1,-3,14,-32,7,8,5,·,·
c1cc2[nH]snc2c2nc(C3CC3)nc12,-6,-3,72*,·,-10,-2,73*,26
O=C1NC(c2ccccc2)c2c(-c3ccccc3)n[nH]c21 (stereo not drawn),·,·,·,-9,·,·,·,·
CO[C@H]1CN(C)C(=O)c2cc(NC(=O)CC(F)(F)F)ccc2OC[C@H](C)N(C(=O)C2CCOCC2)C[C@@H]1C,·,·,·,-13,·,·,·,·
CO[C@H]1CN(C)C(=O)c2ccc(NC(=O)Cc3ccccc3)cc2OC[C@@H](C)N(C)C[C@@H]1C,·,·,·,-16,·,·,·,·
Cn1c(SCC(=O)Nc2ccccc2)nc2c([nH]c3ccccc32)c1=O,19,23,67*,20,8,7,10,·
N#CC1(NC(=O)COC(=O)c2ccccc2[N+](=O)[O-])CCCCC1,-3,-11,26,-14,-16,-6,·,·
CC(=O)c1ccc(Nc2cc(C)nc3ccccc23)cc1,·,-25,59*,-16,26,6,50*,61*
COc1ccc(-c2cc(=O)oc3c(C)c(OCC(=O)Nc4cccnc4)ccc23)cc1,-2,36,51*,9,31,-7,-7,·
C[C@H](CO)N1C[C@H](C)[C@H](CN(C)Cc2ccccc2)Oc2ccc(NC(=O)Nc3ccc(C(F)(F)F)cc3)cc2CC1=O,·,·,·,24,·,·,·,·
CCCN(c1ccc(C(=O)OC)cc1)S(=O)(=O)c1ccccc1,-8,-10,13,-12,-23,2,·,·
C[C@@H]1CCCCO[C@H](CN(C)S(=O)(=O)c2ccc(Cl)cc2)[C@H](C)CN([C@H](C)CO)C(=O)c2cc(NC(=O)C3CCCCC3)ccc2O1,·,·,·,29,·,·,·,·
CCOC(=O)CNC(=O)c1ccc(C#CC2(O)CCCCC2)cc1,5,-11,14,-15,-1,-19,·,·
Cc1cc(Cl)n2c(nc3ccccc32)c1C#N,·,80,·,55,·,-2,·,·
Cc1cc(C)cc(-c2nnc(SCC(=O)c3c(N)n(C4CC4)c(=O)[nH]c3=O)o2)c1,·,7,54*,-5,·,0,14,·
Cn1cc(/C=C2\SC(=S)N(NC(=O)c3ccccc3)C2=O)c2ccccc21,5,-7,·,9,7,-12,·,·
SMILES,Beta cell apopt,Shn3 3UTR inh,Mdm2-MdmX inh,PAX8 inh HTS,CSC inhib,Gli-Sufu block,Mdm2-MdmX conf,FLuc counter
Cn1c(=O)c(/C(N)=N/OC(=O)c2ccccc2)cn(-c2ccccc2)c1=O,1,-11,58*,2,-4,6,25,·
CC(C)(C)NC(=O)C(c1ccncc1)N(Cc1cccs1)C(=O)Cn1nnc(-c2ccc(F)cc2)n1 (stereo not drawn),25,7,53*,·,-5,6,43*,55*
Cc1nc(SC(C(N)=O)c2ccccc2)c(C#N)c(C)c1C (stereo not drawn),-9,-9,-34,0,-18,-2,·,·
COc1ccc(S(=O)(=O)Nc2ccc3c(c2)C(=O)N([C@@H](C)CO)C[C@@H](C)[C@@H](CN(C)C(=O)CCC(F)(F)F)OCCCC[C@H](C)O3)cc1,·,·,·,12,·,·,·,·
CCCC(=O)Nc1ccc2c(c1)C(=O)N(C)C[C@@H](OC)[C@@H](C)CN(Cc1cncnc1)[C@H](C)CO2,·,·,·,18,·,·,·,·
O=C(CNc1ccccc1)N/N=C/c1c(O)ccc2ccccc12,84*,91*,84*,8,57,-4,79*,27
CC=Cc1ccc2n(c1=O)C[C@@H]1[C@@H](CO)[C@H](C(=O)NCC3CC3)N(CCC(F)(F)F)[C@H]21 (mixture of isomers),·,·,·,-28,·,·,·,·
C[C@@H]1CN([C@H](C)CO)S(=O)(=O)c2ccc(C#Cc3ccc(F)cc3)cc2O[C@@H]1CN(C)C(=O)NC1CCCCC1,·,·,·,58,·,·,·,·
C[C@H](CO)N1C[C@H](C)[C@@H](CN(C)CC2CCCCC2)OCCCC[C@H](C)Oc2ccc(N(C)C)cc2C1=O,·,·,·,-3,·,·,·,·
COc1ccccc1CNC(=O)C[C@H]1CC[C@@H]2[C@H](COC[C@@H](O)CN2C(=O)Nc2ccc(F)cc2)O1,·,·,·,2,·,·,·,·
CN(C)c1ccc(Sc2nnc(NC(=O)Nc3ccc(Cl)cc3Cl)s2)cc1,-8,-6,79*,14,-10,8,1,·
COc1ccc(OCc2n(CC(=O)OC3CC(C)CCC3C(C)C)c3ccccc3[n+]2C)cc1 (stereo not drawn),100*,-3,94*,99*,58,24,97*,59*
C[C@@H]1CCCCO[C@H](CN(C)Cc2ccncc2)[C@H](C)CN([C@H](C)CO)C(=O)c2cc(NS(=O)(=O)c3ccccc3)ccc2O1,·,·,·,-39,·,·,·,·
CCOc1cccc2sc(N(CCCN(C)C)C(=O)c3ccc(C(=O)c4ccccc4)cc3)nc12,6,6,51*,-1,3,29,34,·
N#Cc1c(-c2ccccc2)c(C#N)c2nc3ccccc3n2c1N,49,47,55*,13,4,14,48*,48*
CC(C)CC#Cc1ccc2c(c1)O[C@H](CN(C)Cc1ccncc1)[C@@H](C)CN([C@H](C)CO)S2(=O)=O,·,·,·,21,·,·,·,·
Cc1cc(C)c2nc(SCC(=O)Nc3cc(C)on3)c(C)cc2c1,-1,-4,31,5,5,2,·,·

# Screening results (PubChem BioAssay)
